Pf growth 48h: Primary qHTS for delayed death inhibitors of the malarial parasite plastid, 48 hour incubation. 310,000 compounds, 5.9% hits. Potency, µM (top dose mostly 28.7 µM), for the others: at the highest dose activity change, negative = inhibition, hits mostly inhibitors. P. falciparum luciferase growth in erythrocytes, 48 h; also: potency is read from the fitted curve at half-maximal effect; % is scaled to controls: 0 for no effect and ±100 for the full control effect
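Parasite viability was followed by luminescence of a genomically integrated firefly luciferase. Cultures held 0.1% parasitemia at 2% hematocrit (final), incubated under 5% CO2 at 37 C.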
Pf growth 96h: Primary qHTS for delayed death inhibitors of the malarial parasite plastid, 96 hour incubation. P. falciparum luciferase reporter growth, 96 h. 320,000 compounds, 6.9% hits. Potency, µM (titrated, usually from 28.7 µM), without a hit: at the top dose activity change, negative = inhibition, actives largely listed as inhibitors; also: potency is read from the fitted curve at half-maximal effect; % is scaled to controls: 0 for no effect and ±100 for the full control effect
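Two-generation exposure (96 h) targets delayed-death phenotype. Reporter parasites carrying integrated firefly luciferase, in red cells at 2% hematocrit and 0.05% parasitemia final, kept at 37 C, 5% CO2; luminescence loss indicates inhibition.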
SARS PLP yeast: qHTS of Yeast-based Assay for SARS-CoV PLP. Potency, µM (series often up to 32.9 µM), without a hit: top-dose activity, positive = growth rescue, hits mostly activators. S. cerevisiae expressing SARS-CoV PLpro, growth rescue. 330,000 compounds, 0.19% hits; calls by dose curve; also: potency is read from the fitted curve at half-maximal effect; 0% is about no effect; nearly all actives have a fitted effect of over 55% in size
NS1 function inh: qHTS Assay for Inhibitors of Influenza NS1 Protein Function | 270,000 compounds, 0.4% hits | Potency, µM (top dose mostly 46.1 µM), without a hit: top-dose activity, positive = more growth | AID 2326, 2010; calls by dose curve; also: potency is read from the fitted curve at half-maximal effect; actives are rising curves; nearly all actives have a fitted effect of over 50% in size
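In this qHTS, NS1 from influenza A is expressed in budding yeast, where it slows growth. Cells are switched from glucose to 2% galactose medium (pH 6.0, -URA), treated with compound, and growth recovery is read at OD600.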
CHX counter: Cycloheximide Counterscreen for Small Molecule Inhibitors of Shiga Toxin | 300,000 compounds, 12% hits | AID 2314, 2010 | max response, % | cell reporter, cycloheximide protein synthesis inhibition counterscreen; in the data active = max response mostly above about 13%, no sharp cut-off; inactive = mostly below about 14%; also: read at 38.3 µM for the half of the compounds with a filed dose; 0% is about no effect
Shiga inhibitor: A qHTS for Small Molecule Inhibitors of Shiga Toxin; AID 2315, 2010; 290,000 compounds, 9.2% hits; Vero cells, Shiga toxin protein synthesis inhibition reporter; inhibition, % at 38.7 µM; in the data active = inhibition mostly above about 28%, no sharp cut-off; inactive = mostly below about 43%; also: 0% is about no effect
Starred values were filed as active, the others as inactive; ? = inconclusive; . = no result shown. Hits are enriched below; roughly 21% of the tested compounds scored in any of these assays. Unless noted, calls follow the shape of the dose curve; as a rule, active = well fitted inhibition curve with a large enough effect; inconclusive = small, poorly fitted or top-dose-only effect, or another doubt; inactive = no such curve, though single readings can be large or run the other way.

SMILES	Pf growth 48h	Pf growth 96h	SARS PLP yeast	NS1 function inh	CHX counter	Shiga inhibitor
COc1ccc(N2C(=O)CC(N(Cc3ccco3)C(=O)CCC(=O)O)C2=O)cc1 (stereo not given)	17%	-29%	2%	5%	-1	-7
O=C(CSc1ccc2nnc(-c3cccnc3)n2n1)Nc1ccc(F)cc1F	-4%	25%	18%	7%	1	-4
Cc1ccc(Nc2nc(CSc3nnc(-c4cccnc4)n3-c3ccccc3C)cs2)cc1	-21%	?	10%	?	24*	41
Cc1cc2occ(CC(=O)N(C)CC(=O)Nc3c(C)cccc3C)c2cc1C	?	-7%	5%	.	.	.
Cc1ccc(NC2CCCN(C(=O)C3CCCC3)C2)cc1C (stereo not given)	21%	13µM*	14%	-11%	-2	-7
CCOC(=O)c1c(C)[nH]c(C(=O)OCc2csc(CC(=O)Nc3ccccc3C)n2)c1C	9.3µM*	12µM*	-7%	.	.	.
CC1CCN(C(=O)c2cc3c(=O)n4ccccc4nc3s2)CC1	39%	?	-1%	-15%	26	83*
CCN(CC1CCCO1)C(=O)c1cc(COc2ccccc2SC)on1 (stereo not given)	?	35%	-2%	-12%	55*	82*
CC[C@@]1([C@@H]2O[C@@H]([C@H]3O[C@@](O)(CO)[C@H](C)C[C@@H]3C)C[C@@H]2C)CC[C@H]([C@]2(C)CC[C@]3(C[C@H](O)[C@@H](C)[C@@H]([C@@H](C)[C@@H](OC)C(C)C(=O)O)O3)O2)O1 (stereo not given in full)	.	.	.	.	6	23
CCCn1c(-c2cccs2)nc2ccccc21	-17%	?	-6%	-122%	20	18
S=c1cnc2ccccc2[nH]1	-8%	2%	-1%	7%	30*	70
CC(Oc1cccc(Cl)c1)C(=O)Nc1ccc(N2CCOCC2)cc1N1CCOCC1 (stereo not given)	6.6µM*	?	-23%	.	.	.
COc1ccc(CNC(=O)N[C@@H](Cc2c[nH]c3ccccc23)C(=O)O)cc1	38%	20%	-1%	4%	-4	-3
CCOC(=O)c1[nH]c(=O)[nH]c1CNc1ccccc1C#N	21%	-22%	4%	28%	-2	.
CCN(CC)C(=O)CSC1=C(C#N)C(c2cccs2)C=C(C)N1 (stereo not given)	1%	?	2%	1%	12	3
COc1ccc(-c2csc(CCn3nc(C)cc3C)n2)cc1	0%	29%	0%	.	20*	24
COc1ccc(NC(=O)CC(C)n2ccnc2)cc1 (stereo not given)	16%	159%	1%	3%	0	-13
O=C(Nc1nc2ccc(Cl)cc2s1)C1CCCO1 (stereo not given)	.	30%	-3%	-15%	43*	106*
CC12COC3(C(=O)Nc4ccc5ccccc5c4)CC1CCC32C (stereo not given)	121%	148%	-29%	.	35*	122*
c1ccc(COc2cccc(CNCc3ccccn3)c2)cc1	-14%	-23%	1%	9%	34*	65*
O=C(CCSc1ccc(Cl)cc1)NC12CC3CC(CC(C3)C1)C2	.	?	3%	-67%	9	21
CCOC(=O)C1(Cc2ccccc2)CCCN(S(=O)(=O)N(C)C)C1 (stereo not given)	-14%	?	4%	1%	-2	-2
C=CCOc1ccc(/C=C(\C#N)C(=O)Nc2ccccn2)cc1OC	23%	0%	-2%	-2%	-7	-11
CCOC(=O)C1=C(N)n2c(s/c(=C/c3ccco3)c2=O)=C(C(=O)OC)C1c1ccco1 (stereo not given)	13µM*	?	-4%	?	15	11
CCOC(=O)C(=O)Nc1ccccc1C(N)=O	.	21%	0%	-1%	-2	-2
